Most compounds without a hit are left out; they make up all but 2.8% or so of the library.
LDHA block – LDHA (human) enzyme inhibition | activity change, % (values are at about 110 or 230 µM) | 480,000 compounds, 0.15% hits | P00338 | purified LDHA, NADH/diaphorase-resazurin fluorescence; stronger effect = lower value; in the data active = activity change below about -30%; inconclusive = mostly about -25% to -30%
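Resorufin fluorescence (ex540/em590), read at 0 and 20 min after diaphorase/resazurin addition, reports the NADH left after a 5 min room-temperature reaction of 2 nM human LDH5 with 0.06 mM NADH and 0.2 mM pyruvate.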
DRD3 agonist – D3 dopamine receptor (human) agonism | P35462 | max activation, % | D3R DiscoveRx beta-arrestin cells, luminescence, 90 min | AID 652048 | 410,000 compounds, 0.58% hits; in the data active = max activation above about 30%
Target sequence (P35462 whole entry, looked up): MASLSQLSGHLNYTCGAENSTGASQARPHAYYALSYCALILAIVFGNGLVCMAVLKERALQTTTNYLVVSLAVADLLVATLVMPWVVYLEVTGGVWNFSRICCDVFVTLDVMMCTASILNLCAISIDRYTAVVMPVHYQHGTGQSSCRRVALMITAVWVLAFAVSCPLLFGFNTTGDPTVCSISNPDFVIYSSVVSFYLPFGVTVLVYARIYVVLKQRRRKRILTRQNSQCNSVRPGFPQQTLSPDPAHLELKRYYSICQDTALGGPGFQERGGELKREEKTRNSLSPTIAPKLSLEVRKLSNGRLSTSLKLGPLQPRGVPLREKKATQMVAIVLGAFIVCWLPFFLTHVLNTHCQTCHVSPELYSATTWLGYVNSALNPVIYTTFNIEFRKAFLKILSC
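Cells at 1500/well, incubated overnight, then treated with pinned compounds (dopamine as control) for 90 min at 37 degrees C. DiscoveRx reagent added for 30 - 60 minutes at room temperature; luminescence read.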
pAkt inh – blocks phosphorylation of Akt | Neuro2A IGF-stimulated pAkt S473 HTRF, 20 min; stronger effect = lower value | activity change, % for hits at 50 µM | 360,000 compounds, 0.32% hits; in the data active = activity change below about -80%; inconclusive = mostly about -51% to -80%
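Neuro2A cells (4,500/well, DMEM with 0.5% FBS) were treated with compound at a single 50 µM final concentration, stimulated with 6 nM IGF for 20 min at 37 °C, and lysed. Phospho-Akt Ser473 was read by HTRF as 665/615 ratio ×10^4.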
RGS4 inhibitor – inhibitors of human regulator of G protein signaling 4; P49798; Potency, µM (titrated, usually from 114 µM), most hits filed as inhibitors; Transcreener GDP fluorescence polarization, RGS4-accelerated GTP hydrolysis; AID 504845; 390,000 compounds, 0.039% hits; active = well fitted inhibition curve with a large enough effect; inconclusive = small, poorly fitted or top-dose-only effect; inactive = no such curve, though single readings can be large or run the other way; note: nearly all actives have a fitted effect of over 75% in size
Target sequence (P49798 whole entry, looked up): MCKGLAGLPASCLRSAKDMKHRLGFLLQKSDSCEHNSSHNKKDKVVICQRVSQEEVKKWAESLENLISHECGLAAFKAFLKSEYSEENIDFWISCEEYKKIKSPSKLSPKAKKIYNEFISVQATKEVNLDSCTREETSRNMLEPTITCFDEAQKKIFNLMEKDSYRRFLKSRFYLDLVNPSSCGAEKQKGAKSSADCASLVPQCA
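MLSMR compounds (23 nl, pin-transferred) preincubated 10 min at room temperature with a 500nM (2x) first reagent, then RGS4 at 900nM (2x) plus Transcreener GDP mix added; fluorescence polarization (620/688 nm) read before and after 90 min at 30 °C.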
PI4K2A block – blocks human PI4K2A kinase activity. Q9BTU6. purified PI4K2A, ADP-Glo luminescence, 1 h; stronger effect = lower value. activity change, negative = inhibition, % at 76.9 µM. 420,000 compounds, 0.13% hits. AID 1346378; in the data active = activity change below about -50%; inconclusive = mostly about -30% to -49%
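PI4K2A activity was measured by ADP-Glo luminescence: enzyme (4 ug/mL stock) and phosphatidylinositol (1.2 mM stock) in Tris pH 7.5/MgCl2/EGTA/Triton X-100 buffer were reacted with ATP (300 microM stock) for one hour at ambient temperature.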
D3 antag – D3 dopamine receptor (human) antagonism; 360,000 compounds, 2.5% hits; D3R cells, DiscoveRx beta-arrestin luminescence, antagonist mode; stronger effect = lower value; P35462; AID 652054; max response, negative = inhibition, %; in the data active = max response below about -50%; inconclusive = no clear call, values can overlap the other calls
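Cells expressing the human receptor were seeded at 1500 cells/well, incubated overnight at 37 degrees C in 5% CO2, then exposed to library compounds with dopamine controls for 90 minutes at 37 degrees C before luminescent detection.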
Hits are given with their value; n = inactive; u = inconclusive; x = no result shown; ! = not active in a repeat; [ ] = remark or other dose.

SMILES | LDHA block | DRD3 agonist | pAkt inh | RGS4 inhibitor | PI4K2A block | D3 antag
CC(C)C[C@H](NC(=O)c1[nH]cnc1C(=O)N[C@@H](Cc1ccccc1)C(=O)OCc1ccccc1)C(=O)OCc1ccccc1 | n | n | n | n | n | n
N#CC(C#N)=C1C=CC=CN1/C(=C\c1ccco1)C(=O)c1ccccc1 | n | n | n | u | n | -106.4
COc1ccc(CCN(C)CC(O)COC(c2ccc(F)cc2)c2ccc(F)cc2)cc1OC (stereo not drawn) | n | n | n | n | n | -61
CCOC(=O)CN(C(=O)Cn1nnc(-c2ccc(OC)cc2)n1)C(C(=O)NC1CCCC1)c1ccc(F)cc1 (stereo not drawn) | n | n | n | n | n | n
Nc1c(N2CCCC2)c2ccccc2oc1=O | n | 44.2 | n | n | n | n
COc1ccc(Cn2c(/C=C/c3ccccc3)nc3ccccc32)cc1 | n | n | n | n | n | n
CCCCCCCCCCCCCCCC(=O)OC(CC(=O)O)C[N+](C)(C)C (stereo not drawn) | n | n | n | 19µM! | n | n
COc1ccc(OCC(=O)Nc2cc(OC)ccc2N2CCCCC2)cc1 | n | 36 | n | n | n | n
Cc1ccc(-n2ncc3c(NCC4CCCO4)ncnc32)cc1 (stereo not drawn) | n | x | x | x | x | x
COc1ccccc1/C=C/C=N/n1c(COc2ccccc2)n[nH]c1=S | n | n | n | n | n | -86
CC(C)(C)C(=O)/C=c1/[nH]c(=O)/c(=C/c2c(F)cccc2F)s1 | n | x | x | x | x | x
CCOc1ccc(S(=O)(=O)Nc2cccc(C(=O)NC3CCN(C(C)C)CC3)c2)cc1 | n | x | x | x | x | x
CCN(CC)CCCN(C(=O)c1ccco1)c1nc(-c2ccc(C)cc2)cs1 | n | n | n | n | n | u
COCCCNCCOc1ccccc1-c1ccccc1 | n | n | n | n | n | -80.6
COc1ccccc1NC(=O)CN1CCN(c2ccccc2OC)CC1 | n | n | n | n | n | n
CC(=O)OCCn1c(C)[n+](CCOC(C)=O)c2cc(Cl)c(Cl)cc21 | n | n | n | n | n | n
CS(=O)(=O)CCN1CCN(c2ccccc2O)CC1 | n | x | x | x | x | x
CN=c1scc(-c2ccc(OC)cc2)n1/N=C(\C)c1cccnc1 | n | 34.9 | n | n | n | n
CCOc1cc(CN2CCN(c3cccc(C(F)(F)F)c3)CC2)ccc1O | n | n | n | n | n | -85.6
Cc1ccc(C)c(/C(O)=C2\C(=O)C(=O)N(c3nnc(C)s3)C2c2ccc(C(C)C)cc2)c1 (stereo not drawn) | n | x | x | x | x | x
Cn1cc(CN2CCC(n3nccc3NC(=O)c3ccccc3Cl)CC2)c2ccccc21 | n | n | n | n | n | -52.1
Cn1c(=N)n(CC(=O)O)c2ccccc21 | n | n | n | n | n | -62
CC(C)(C)c1ccc(OCC(O)CN2CCN(c3ccccn3)CC2)cc1 (stereo not drawn) | n | 64.0 | x | n | n | n
Cc1ccnc(NC(=O)C2CCN(C(=O)C(C)(C)C)CC2)c1 | n | x | x | x | x | x
Cc1ccc(Cl)cc1N1CCN(CC(=O)NC2CCCCC2)CC1 | n | x | x | x | x | x
SMILES | LDHA block | DRD3 agonist | pAkt inh | RGS4 inhibitor | PI4K2A block | D3 antag
COc1ccc2[nH]c(=O)c(-c3noc(-c4ccccc4)n3)cc2c1 | n | n | n | u | n | n
CC1CCN(CCCNC(=O)c2ccc(CSCc3cccc(Cl)c3)o2)CC1 | n | n | n | n | n | -62.0
COCCCNC(=O)c1ccc(N2CCCC2)c(NS(=O)(=O)c2ccc(C)cc2)c1 | n | n | n | n | n | n
Cc1cccc(N2CCN(C(=O)c3cn(CC(C)C)c(=O)c4c3c3ccccc3n4C)CC2)c1C | n | 30 | x | n | n | x
Cc1ccsc1CNC(=O)Cc1ccc(Cl)c(Cl)c1 | n | x | x | x | x | x
CCc1nc2ccc(C(=O)NC3CCN(Cc4ccccc4)CC3)cn2c1N(C)Cc1cc2ccccc2s1 | n | n | n | x | n | -68
CN1CCN(C2=C(Cl)C(=O)N(CCc3ccccc3)C2=O)CC1 | n | n | n | n | n | -71.1
CN1CCc2c(sc(NC(=O)c3ccc([N+](=O)[O-])o3)c2C(N)=O)C1 | n | n | n | n | n | -56
CC(Sc1ccc(Cl)cc1)C(=O)NC1CC2CCC1C2 (stereo not drawn) | n | x | x | x | x | x
CN(C)CCCNc1oc(-c2ccccc2Cl)nc1S(=O)(=O)c1ccc(F)cc1 | n | n | n | n | n | -61
Cc1onc(-c2ccccc2Cl)c1C(=O)Nc1cccc(C(=O)NC(C)(C)C)c1 | n | x | x | x | x | x
Cc1ccc(N=Cc2c(O)n(-c3ccc4c(c3)OCO4)c(=O)c3ccccc23)cc1 | n | n | n | n | n | -59
CN1CCCC(CC2Oc3ccccc3Sc3ccccc32)C1 (stereo not drawn) | n | n | n | n | n | -84
O=C(O)Cn1cc(C(C(=O)O)N2CCN(Cc3cccnc3)CC2)c2ccc(Br)cc21 (stereo not drawn) | n | x | x | x | x | x
CCCN1CCN(c2nc3c(c(=O)[nH]c(=O)n3C)n2Cc2ccccc2C)CC1 | n | x | x | x | x | x
CCC(CC)C(=O)Nc1sc2c(c1C#N)CCCC2 | n | x | x | x | x | x
O=C(/C=C/c1ccc(COc2ccc(F)cc2F)o1)c1cccc([N+](=O)[O-])c1 | n | x | x | x | x | x
CC(=O)Nc1cccc(NC(=O)CC(C)c2ccccc2)c1 (stereo not drawn) | n | x | x | x | x | x
COc1ccccc1-c1cc(C(=O)Nc2cc(C)on2)no1 | n | n | n | n | -84.6 | u
COc1ccc2ccccc2c1-c1sc(Nc2ccccc2)n[n+]1-c1ccc(F)cc1 | n | n | n | n | n | -80.2
Cc1ccccc1NC(=O)/C(C#N)=C/c1ccc(-c2ccc(Cl)c(C(=O)O)c2)o1 | n | n | n | n | n | -66
Cc1ccccc1-n1c(SCC(=O)NCC2CCCO2)nc2c([nH]c3ccccc32)c1=O (stereo not drawn) | n | n | n | n | n | -82.4
Cc1cc(C)n(-c2nc3ccccc3nc2Nc2cc(Cl)ccc2C)n1 | n | n | x | n | n | x
Cc1ccc(S(=O)(=O)c2ccc(C)cc2)cc1 | n | n | x | n | n | n
CCc1nn2c(N)c(/C=C3\C=Nc4ccccc43)c(=O)nc2s1 | n | n | n | n | n | -50!
Cc1cccc(-n2c(SCC(=O)N3CCOCC3)nc3ccccc3c2=O)n1 | n | x | x | x | x | x
COc1cc(OC)c2cc(C(=O)Nc3ccccc3)[nH]c2c1OC | n | x | x | x | x | x
CCOc1cc(CNC(=O)c2ncoc2-c2cccs2)cc(OCC)c1OCC | n | x | x | x | x | x

Compound activity as filed in PubChem BioAssay.
